Out of some 320,000 compounds screened, about 55 (0.02%) were called active. Roughly 3% stayed inconclusive and do not appear here. The list comes from a sample in which actives are over-represented; it also holds similar structures and randomly drawn compounds. Values without a mark were called inactive. Cut-off read from the data, not from the text of the source: active = potentiation above about 80%; inconclusive = between about 30% and that limit; inactive = weaker than that.
What follows are compounds tested against Transient receptor potential cation channel subfamily V member 1 (Homo sapiens) (UniProt Q8NER1) (assay: HTS Assay for Compounds that Act as Potentiators of the Vanilloid Receptor 1). Conditions: TRPV1-expressing cells, Fluo-8 calcium influx, capsaicin EC20 potentiation; at 8.33 µM; hits give high values.
Transient receptor potential cation channel subfamily V member 1 (Homo sapiens), sequence (Q8NER1 whole entry, looked up): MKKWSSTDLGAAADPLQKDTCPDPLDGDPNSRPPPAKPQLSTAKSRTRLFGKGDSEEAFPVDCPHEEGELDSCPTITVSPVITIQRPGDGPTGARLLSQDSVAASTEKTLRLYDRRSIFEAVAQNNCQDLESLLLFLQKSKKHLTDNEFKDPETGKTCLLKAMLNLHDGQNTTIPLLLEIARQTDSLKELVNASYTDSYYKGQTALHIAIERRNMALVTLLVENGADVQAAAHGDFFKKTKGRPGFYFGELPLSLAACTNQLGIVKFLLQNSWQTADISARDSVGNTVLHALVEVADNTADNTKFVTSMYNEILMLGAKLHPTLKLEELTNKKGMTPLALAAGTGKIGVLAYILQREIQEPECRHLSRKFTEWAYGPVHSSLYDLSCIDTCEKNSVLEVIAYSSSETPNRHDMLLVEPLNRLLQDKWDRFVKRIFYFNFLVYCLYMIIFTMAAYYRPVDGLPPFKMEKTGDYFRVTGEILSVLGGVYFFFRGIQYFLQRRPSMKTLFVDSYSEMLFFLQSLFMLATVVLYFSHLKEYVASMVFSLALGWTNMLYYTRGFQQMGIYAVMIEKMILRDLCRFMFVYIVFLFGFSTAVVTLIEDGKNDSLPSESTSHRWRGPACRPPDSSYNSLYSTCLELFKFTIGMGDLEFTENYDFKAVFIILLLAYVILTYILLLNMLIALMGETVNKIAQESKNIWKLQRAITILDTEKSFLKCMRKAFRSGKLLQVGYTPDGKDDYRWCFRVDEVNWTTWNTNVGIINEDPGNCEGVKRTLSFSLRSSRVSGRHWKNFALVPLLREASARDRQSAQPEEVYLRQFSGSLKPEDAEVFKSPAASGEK
Source text: The transient receptor potential ion channel, family V, number 1, (TRPV1) is one of the most important molecular transducers of painful stimuli and a potential target for analgesic drug development. Although recent clinical trials with orthosteric antagonists have not produced a successful drug because of a hyperthermia side effect and their tendency to block thermal noxious pain, this ion channel is undeniably well placed in the pain pathway, and the idea of blocking pain signals before they enter the CNS is an excellent concept and of proven efficacy when TRPV1 agonists are used. We propose a new approach involving allosteric modulation to impose an activity-dependent constraint within the context of inflammation and tissue damage that would alter the responsiveness of the channel in a way that an orthosteric vanilloid antagonist cannot achieve. We believe that the allosteric modulator approach has not been explored for this target. The main goal of this proposal is to identify additional, new, potent allosteric modulators of TRPV1 that can be used to investigate TRPV1 function. Our recent report provides evidence of proof of concept, but the compounds are just at the edge of utility in terms of potency. […] The question of whether they can be used as analgesic agents is complex, but if suitable compounds are identified then testing for analgesic properties will be conducted. NIH Chemical Genomics Center [NCGC] NIH Molecular Libraries Probe Centers Network [MLPCN] MLPCN Grant: MH089480-1A1 Assay Submitter (PI): Michael Iadarola, National Institute of Dental and Cranofacial Research
Upon TRPV1 activation in TRPV1 cells, the channel opens and extracellular cations flow through the channel into the cytosol. A calcium binding dye (Fluo-8) becomes fluorescent when bound to calcium. This dye is pre-loaded into cells and is used as a marker for calcium influx. The amount of accumulated calcium is precisely quantified using the FDSS kinetic reader and the calcium dye. For the HTS assay, freshly prepared cells are plated at a density of 2000/well in 3 ul medium in 1536-well plates and cultured overnight at 35.5C. Cells will be loaded with 1 ul of the homogeneous calcium dye (ABD Bioquest) at room temperature for 40 to 90 minutes. Plates will be loaded into the FDSS kinetic reader and a 1 sec / cycle for 10 second baseline signal will be measured. Compound library will then be added with a pintool at 23 nl and measured kinetically for 3 minutes. This portion of the read is considered the agonist portion of the screen. Following the 3 minutes of incubation, an on board pipettor will deliver 1 ul of capsaicin for a final concentration equal to the EC20. Signal will be measured kinetically for an additional 2 minutes. This portion of the read is considered the allosteric enhancer portion of the screen. The FDSS reader has a standard filter set capable of measuring calcium bound Fluo-8 (ex=480 and em=520 nm).
Note: 0% is about no effect.

Compound | potentiation
COC(=O)c1ccc(-c2c(-c3ccccc3)ncc3cc(OC)c(OC)cc23)cc1 | -0.0919%
CC(C(=O)Nc1ccc(S(=O)(=O)N2CCCC2)cc1)N(C)Cc1ccc(F)cc1 (stereo unspecified) | -18.2%
O=C(OCC(=O)N1CCc2ccccc21)C1CCCN1S(=O)(=O)c1ccc(Cl)cc1 (stereo unspecified) | -3.33%
O=S(=O)(Nc1cccc2cccnc12)c1cccc2cccnc12 | 16.1%
CC(C)N(C(=O)CN1CCN(S(=O)(=O)c2ccc(Br)s2)CC1)C(C)C | -18.3%
CCOc1cc(/C=C(/C#N)c2ccc(Cl)cc2)cc(Cl)c1OCC(=O)O | 12.2%
CN(Cc1cccs1)C(=O)CN1C(=O)c2ccccc2S1(=O)=O | -1.15%
COc1cccc(C(=O)n2ccc(-c3cccs3)n2)c1 | -6.21%
Cc1nc2ccc(NC(=O)C3CCCCC3)cc2s1 | -2.49%
Cc1cccc(NS(=O)(=O)c2ccc(C)c(C(=O)NCC(c3ccccc3)N(C)C)c2)c1 (stereo unspecified) | 1.06%
Cc1c(C(=O)NNC(=O)c2ccncc2)oc2ccccc12 | -17.2%
O=C(O)CSc1ccc(S(=O)(=O)N2CCCC2)cn1 | 5.08%
CCN1C(=O)C(=O)N(CC(=O)Nc2cc(C)ccc2C)C1=O | 4.41%
O=C(O[C@@H]1[C@H](Cc2ccccc2)NS(=O)(=O)[C@H]2C[C@@H]3C=C[C@]12O3)c1ccccc1Br | 3.92%
Cc1cc(NC(=O)COc2ccccc2C#N)no1 | 13.6%
CC1CCCN(C(=O)CN2C(=O)c3ccccc3S2(=O)=O)C1 (stereo unspecified) | 7.53%
Cc1ccc(-c2nn(-c3ccccc3)cc2C(=O)NC2CCC(O)CC2)cc1 (stereo unspecified) | -7.64%
COc1ccc(S(=O)(=O)N2CCOCC2)cc1NC(=O)Cc1coc2cc(C)ccc12 | 4.1%
COc1ccc(S(=O)(=O)Nc2cccc3cccnc23)c(N)c1 | 13.6%
CCN(CC(=O)Nc1c(F)cccc1F)C(=O)c1ccc(-c2ccc(C(C)=O)cc2)o1 | -3.51%
O=C(NCCN1CCOCC1)c1cccc(S(=O)(=O)Nc2ccc(F)cc2)c1 | 6.45%
O=S(=O)(NCc1ccccc1Br)c1ccccc1Br | 5.51%
CCCCn1c(SCC(=O)N2CCCC2=O)nc2cc(S(N)(=O)=O)ccc21 | -9.34%

Compound | potentiation
COC(=O)C(C)NC(=O)COc1ccc2ccccc2c1 (stereo unspecified) | 3.51%
Cc1ccn2c(=O)nc(SCC(=O)NCc3ccc4c(c3)OCO4)nc2c1 | -6.94%
CC(=O)N(CC1CCCO1)C1(C(=O)NC2CCCC2)CCCCC1 (stereo unspecified) | -6.84%
O=C(COc1ccccc1Cl)N1N=C(c2cccs2)CC1c1ccco1 (stereo unspecified) | -9.15%
CC1CCN(C(=O)COC(=O)c2cc(=O)[nH]c3ccccc23)CC1 | -1.92%
Cc1ccc(OCCC(=O)Nc2ccc(S(=O)(=O)Nc3nccs3)cc2)cc1 | 17.5%
CCOC(=O)c1sc(=NC(=O)/C=C/c2cccs2)n(C)c1C | -3.16%
O=S(=O)(Nc1cc(Cl)ccc1N1CCOCC1)c1ccccc1Cl | 28.9%
COc1ccccc1-n1nnnc1SCC(=O)NC(=O)Cc1ccccc1 | 2.96%
COc1cccc(NC(=O)COC(=O)/C=C/c2ccco2)c1 | 11%
O=C(CCNC(=O)c1ccc(Cl)cc1)NC1CCCc2ccccc21 (stereo unspecified) | 27%
O=C(CN1C(=O)NC2(CCCCC2)C1=O)N1CCN(C(=O)c2cccs2)CC1 | 25.7%
COc1ccccc1N1CCN(CC(=O)Nc2ccnn2C2CCCC2)CC1 | 4.7%
Cc1ccc(C(=O)NCC(c2cccs2)N(C)C)cc1S(=O)(=O)N1CCOCC1 (stereo unspecified) | 2.03%
COc1ccccc1C(=O)NCCC(=O)NC1=NCCS1 | 16.5%
O=C(N[C@@H](Cc1c[nH]c2ccccc12)C(=O)O)OCC1c2ccccc2-c2ccccc21 | 1.56%
COc1ccccc1S(=O)(=O)NCc1ccc(C(=O)N(C)Cc2ccc(F)cc2)cc1 | -20.6%
NC(=O)C1CCN(C(=O)c2ccc(F)c(S(=O)(=O)N3CCOCC3)c2)CC1 | -7.69%
CCN(CC(=O)NCc1cccs1)C(=O)/C=C/c1ccc(C)cc1 | -0.0424%
CC(=O)NCC(=O)N(Cc1ccco1)C1(C(=O)NC2CCCC2)CCCCC1 | 85.2% (active)
COc1ccc(CCNC(=O)COc2ccc3c(c2)OCO3)cc1 | 18.8%
O=C(Nc1ccccc1N1CCOCC1)c1ccncc1 | 17.2%
Cc1ccc2ccc3c(c2n1)NS(=O)(=O)c1ccccc1-3 | 18.5%

— PubChem BioAssay AID540277 (National Center for Advancing Translational Sciences (NCATS), 2011)
